Rows were chosen to be rich in hits. Some 27% of all compounds tested hit in one or more screens of this group.
CYP2C9 inhib: human CYP2C9 inhibition; hit rate 20% among 96,000; inhibition, % at 5 µM; CYP2C9 Supersomes, luciferin-H conversion, luminescence; P11712;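 active = blocking of liver enzyme CYP2C9 beyond about 50% at 5 µM, limit read from the data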
Target sequence (P11712 whole entry, looked up): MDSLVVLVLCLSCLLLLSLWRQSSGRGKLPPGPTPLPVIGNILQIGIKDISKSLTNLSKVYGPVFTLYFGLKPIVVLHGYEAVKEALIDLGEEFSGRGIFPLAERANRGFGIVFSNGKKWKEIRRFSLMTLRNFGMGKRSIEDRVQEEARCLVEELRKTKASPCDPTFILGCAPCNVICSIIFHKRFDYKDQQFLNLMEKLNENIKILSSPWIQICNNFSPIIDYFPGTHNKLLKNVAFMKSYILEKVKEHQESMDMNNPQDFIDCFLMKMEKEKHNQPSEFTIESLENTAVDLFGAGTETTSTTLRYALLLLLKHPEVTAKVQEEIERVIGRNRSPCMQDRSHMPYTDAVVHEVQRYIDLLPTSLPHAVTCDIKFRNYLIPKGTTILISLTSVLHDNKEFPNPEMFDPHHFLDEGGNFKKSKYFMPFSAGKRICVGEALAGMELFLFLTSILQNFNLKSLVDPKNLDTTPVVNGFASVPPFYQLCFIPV
EphB4 antag: EphB4-ephrin-B2 interaction antagonism | P54760 | EphB4 LBD / TNYL-RAW-Alexa532 peptide, fluorescence polarization | inhibition, % at 7 µM | hit rate 0.15% among 97,000;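 active = inhibition above the screen-wide mean inhibition plus 3 SD, cut at about 15% in these data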
CYP2C19 inhib: inhibitors of human CYP2C19. hit rate 21% among 96,000. AID 778. inhibition, % at 5 µM. CYP2C19 Supersomes, luciferin-H EGE luminescence, 30 min;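 active = CYP2C19 inhibition above a set limit at 5 µM in the primary screen, cut at about 50% in these data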
CYP2C19 activ: activators of human cytochrome P450 2C19. activation factor at 5 µM. recombinant CYP2C19, luciferin-H EGE luminescence; hits give high values; 0 = fully inhibited enzyme, 1 = untreated enzyme. 96,000 tested, under 10 active. P33261;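 active = activation factor of at least 2 at 5 µM in the primary screen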
CYP2C9 act: activators of human CYP2C9. activation factor at 5 µM. hit rate 1.4% among 96,000. AID 1024. recombinant CYP2C9, luciferin-H conversion, luminescence; hits give high values; factor 1 = untreated enzyme, 0 = blocked. P11712;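 active = activation factor of 2 or more for CYP2C9 at a 5 µM dose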
Hits are given with their value; n = inactive; x = no result shown.

SMILES	CYP2C9 inhib	EphB4 antag	CYP2C19 inhib	CYP2C19 activ	CYP2C9 act
CN1/C(=C\C=C\C2=[N+](C)c3ccc4ccccc4c3C2(C)C)C(C)(C)c2ccccc21	56	n	67	n	n
Nc1ccccc1N=Cc1c(O)n(CCC2=CCCCC2)c(=O)[nH]c1=O	n	n	n	n	n
CCCC/C(=N\O)c1c[nH]c2ccccc12	n	n	69	n	n
CC(=NCCN1CCCCC1)c1c(O)n(Cc2ccccc2)c(=O)[nH]c1=O	n	n	n	n	n
CC(C)n1nnnc1CN1CCN(C)CC1	n	n	n	n	n
CC(O)(CS(=O)(=O)c1cccc(C(F)(F)F)c1)C(=O)Nc1ccc(C(F)(F)F)cc1 (configuration not stated)	n	n	83	n	n
Fc1ccc(C2=CCN(C(c3cccs3)c3nnnn3CCc3ccccc3)CC2)cc1 (configuration not stated)	74	n	50	n	n
CCC(=NCc1cccnc1)c1c(O)n(C2CCCCC2)c(=O)[nH]c1=O	83	n	98	n	n
O=C(C1CC(=O)N(C2CCCCCCC2)C1)N1CCC2(CC1)OCCO2 (configuration not stated)	n	n	n	n	n
Cc1ccccc1Cc1c(C)nc2nc(SCC(=O)N3CCC4(CC3)OCCO4)nn2c1C	89	n	n	n	n
O=C1NCN(c2ccccc2)C12CCNCC2	n	n	89	n	n
C=CCn1c(O)c(C(C)=NCCN2CCCCC2)c(=O)[nH]c1=O	n	n	n	n	n
COc1ccccc1OCCCn1cc(C(=O)c2ccco2)c2ccccc21	96	n	98	n	n
CCOC(=O)C(C)(CC)NC(=O)CSP(=S)(OCC)OCC (configuration not stated)	91	n	98	n	n
Clc1ccc2c(c1)C(c1ccccc1Cl)=NCc1nnc(Br)n1-2	x	n	x	x	x
CCOC(=O)C1SC2(C(F)F)CC1(O)c1c(c(OC)c3occc3c1OC)O2 (configuration not stated)	97	n	100	n	n
CC(C)NC(=O)Cn1cc(C(=O)c2ccccc2F)c2ccccc21	n	n	50	n	n
O=c1c2ccccc2nc(-c2ccco2)n1-c1ccccc1	x	n	x	x	x
Cc1sc2c(c1C)C(c1cccs1)=NCC(=O)N2CC(=O)NCc1cccs1	n	n	n	n	n
Cc1nn(Cc2ccccc2Cl)c(Cl)c1C(=O)OCC(=O)NCc1ccco1	n	n	n	n	n
O=C1C(c2ccccc2)=C(N2CC2)c2ccccc21	n	n	n	n	n
COc1ncccc1C(=O)NCC(CC(=O)O)c1ccccc1 (configuration not stated)	n	x	n	n	n
COc1ccc(CN2CC3CC(C2)c2cccc(=O)n2C3)cc1OC (configuration not stated)	n	n	n	n	n
Cc1ccc(S(=O)(=O)CC(C)(O)C(=O)Nc2cccc(C(F)(F)F)c2)cc1 (configuration not stated)	n	n	n	n	n
Cc1cc(OC(=O)c2ccco2)c2c3c(c(=O)oc2c1)CCCC3	n	15	n	n	n
SMILES	CYP2C9 inhib	EphB4 antag	CYP2C19 inhib	CYP2C19 activ	CYP2C9 act
Cc1cc(NC(=O)COC(=O)c2c(C)nn(Cc3ccccc3Cl)c2Cl)no1	n	n	n	n	n
Cc1nn(Cc2ccccc2)c(C)c1C(=O)OCC(=O)Nc1ccccc1SCC#N	96	n	86	n	n
CCCOC(=O)COc1cc(C)cc2oc(=O)c3c(c12)CCC3	n	n	n	n	n
O=c1cccc2n1CC1CC2CN(Cc2ccc3c(c2)OCO3)C1 (configuration not stated)	52	n	57	n	n
CNCC(O)c1cccc(OC(=O)c2ccccc2C)c1 (configuration not stated)	n	n	n	n	n
O=c1c2ccccc2nc(-c2ccccc2)n1-n1cccc1	57	n	53	n	n
Cc1ccc(-n2nc(C)cc2NC(=O)COc2cc(C)cc3oc(=O)c4c(c23)CCC4)cc1	80	n	n	n	n
Nc1ccc(C2(c3ccc(N)cc3)CN3CCC2CC3)cc1	n	n	n	n	n
CC(C)N1C(=O)CC2(CC[N+](C)(CCOC(=O)C(O)(c3ccccc3)c3ccccc3)CC2)C1=O (configuration not stated)	n	n	n	n	n
CC(O)(CS(=O)(=O)c1ccccc1)C(=O)Nc1cccc(C(F)(F)F)c1 (configuration not stated)	n	n	69	n	n
